# This is part of a sample that, as a whole, favours compounds with a hit. Of some 79,000 tested, about 15% had one in any assay. Values without a mark were called inactive. The source made the active and inactive calls. Cut-off read from the data, not from the text of the source: active = growth inhibition above about 70%; inactive = the rest.
# Assays:
# [1] = NCI Yeast Anticancer Drug Screen. Data for the wt2 strain (AID 169);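 note: 0% = growth of vehicle-treated yeast cultures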; settings: S. cerevisiae wt2 strain growth inhibition, hits give high values
# Outline: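 Read-out: growth inhibition versus vehicle-treated control cultures after compound exposure of the yeast strain.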
# [2] = NCI Yeast Anticancer Drug Screen. Data for the sgs1 strain (AID 173);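 note: 0% = growth of vehicle-only control cultures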; settings: S. cerevisiae sgs1 mutant, hits give high values
# Outline: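 Read-out: yeast growth inhibition relative to vehicle controls, following compound exposure of a strain with a defined DNA repair/cell cycle alteration.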
# [3] = NCI Yeast Anticancer Drug Screen. Data for the rad18 strain (AID 177); settings: S. cerevisiae rad18 mutant growth inhibition, hits give high values
# Outline: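 Readout: growth inhibition vs vehicle controls. Cells: genetically altered yeast strain, DNA repair defect.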
# [4] = NCI Yeast Anticancer Drug Screen. Data for the rad52 strain (AID 147);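 note: 0% = growth of vehicle-treated control cultures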; settings: S. cerevisiae rad52 mutant growth inhibition, hits give high values
# Outline: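 Read-out: growth inhibition versus vehicle-treated controls. Cells were a DNA repair-deficient yeast strain treated with compounds.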
# [5] = NCI Yeast Anticancer Drug Screen. Data for the wt1 strain (AID 149);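 note: 0% = growth of vehicle-treated wt1 cultures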; settings: S. cerevisiae wt1 strain (SPY 50644) growth inhibition, hits give high values
# Outline: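 Yeast wt1 strain exposed to compounds; growth inhibition measured relative to vehicle-treated controls.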
# [6] = NCI Yeast Anticancer Drug Screen. Data for the rad50EPP+ strain (AID 151);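 note: 0% = growth of vehicle-treated control cultures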; settings: S. cerevisiae rad50 mutant strain, hits give high values
# Outline: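 Growth inhibition read against vehicle controls in rad50EPP+ yeast, a strain altered in DNA damage repair, after compound exposure.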
# [7] = NCI Yeast Anticancer Drug Screen. Data for the mgt1 strain (AID 153); settings: S. cerevisiae mgt1 mutant growth inhibition, hits give high values
# Outline: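 mgt1 yeast grown with test compound; read-out is growth inhibition versus vehicle-treated cultures.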
# [8] = NCI Yeast Anticancer Drug Screen. Data for the rad50 strain (AID 155);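 note: 0% = growth of vehicle-only cultures of the same strain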; settings: S. cerevisiae rad50 strain growth inhibition, hits give high values
# Outline: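 Yeast carrying a defined DNA repair defect were exposed to test compounds, and growth was compared with vehicle-treated controls to give percent inhibition.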
# [9] = NCI Yeast Anticancer Drug Screen. Data for the mec2-1 strain (AID 157); settings: S. cerevisiae mec2-1 strain, hits give high values
# Outline: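 Yeast mec2-1 mutant treated with compound. Readout: growth inhibition vs vehicle controls.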
# [10] = NCI Yeast Anticancer Drug Screen. Data for the sgs1 mgt1 strain (AID 161);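 note: 0% = growth of cultures given vehicle only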; settings: S. cerevisiae sgs1 mgt1 strain, hits give high values
# Outline: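 Test agents were incubated with a DNA-repair-mutant yeast strain. Growth was then read and compared against vehicle-treated controls.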
# [11] = NCI Yeast Anticancer Drug Screen. Data for the CLN2oe strain (AID 163);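 note: 0% = growth of vehicle-only control cultures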; settings: S. cerevisiae CLN2oe strain, hits give high values
# Outline: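 Read-out: yeast growth inhibition, expressed relative to vehicle-only controls. The strain bears an engineered cell-cycle alteration.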
# [12] = NCI Yeast Anticancer Drug Screen. Data for the cln2 rad14 strain (AID 165);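 note: 0% = growth equal to vehicle treated cultures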; settings: S. cerevisiae cln2 rad14 strain, hits give high values
# Outline: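 cln2 rad14 yeast strain; compound exposure; growth inhibition read vs vehicle controls.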
# [13] = NCI Yeast Anticancer Drug Screen. Data for the bub3 strain (AID 167); settings: S. cerevisiae bub3 mutant strain, hits give high values
# Outline: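 Compounds were applied to a genetically altered yeast strain carrying a cell-cycle control defect. Growth inhibition was scored against vehicle-treated controls.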
# [14] = NCI Yeast Anticancer Drug Screen. Data for the mlh1 strain (AID 171);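 note: 0% = growth of vehicle-treated control cultures of the same strain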; settings: S. cerevisiae mlh1 strain growth inhibition, hits give high values
# Outline: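 Read-out: growth inhibition versus vehicle controls. Strain: engineered yeast with a defined DNA repair or cell cycle defect, compound-treated.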
# [15] = NCI Yeast Anticancer Drug Screen. Data for the mlh1 rad18 strain (AID 175); settings: S. cerevisiae mlh1 rad18 strain growth inhibition, hits give high values
# Outline: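 Yeast w/ defined DNA-repair lesions; compound exposure; growth vs vehicle controls → % inhibition.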
# [16] = NCI Yeast Anticancer Drug Screen. Data for the rad14 strain (AID 159);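 note: 0% = growth of vehicle-treated control cultures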; settings: S. cerevisiae rad14 strain growth inhibition, hits give high values
# Outline: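 Yeast cells carrying a defined DNA-repair defect were exposed to compounds, and growth inhibition was calculated relative to vehicle-treated control cultures.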
# [17] = at 5.0 µM (retest, dose inferred, filed as 0.5)
# [18] = at 50.0 µM (retest, dose inferred, filed as 5.0)
structure (smiles),measurement,setting,value
NC(N)=N/N=C/c1cc(Cl)cc(Cl)c1O,growth inhibition,[1]; at 33.0 µM,30%
same,growth inhibition,[1]; at 100.0 µM,97% (active)
same,growth inhibition,[2]; at 1.2 µM,-12%
same,growth inhibition,[2]; at 3.7 µM,-14%
same,growth inhibition,[2]; at 11.0 µM,-1%
same,growth inhibition,[2]; at 33.0 µM,37%
same,growth inhibition,[2]; at 100.0 µM,98% (active)
same,growth inhibition,[3]; at 1.2 µM,-8%
same,growth inhibition,[3]; at 3.7 µM,-11%
same,growth inhibition,[3]; at 11.0 µM,-6%
same,growth inhibition,[3]; at 33.0 µM,49%
same,growth inhibition,[3]; at 100.0 µM,95% (active)
Cc1ccc(I)cc1N=C=S,growth inhibition,[4]; at 1.2 µM,-5%
same,growth inhibition,[4]; at 3.7 µM,6%
same,growth inhibition,[4]; at 11.0 µM,22%
same,growth inhibition,[4]; at 33.0 µM,82% (active)
same,growth inhibition,[4]; at 100.0 µM,99% (active)
same,growth inhibition,[5]; at 1.2 µM,-12%
same,growth inhibition,[5]; at 3.7 µM,-14%
same,growth inhibition,[5]; at 11.0 µM,-9%
same,growth inhibition,[5]; at 33.0 µM,74% (active)
same,growth inhibition,[5]; at 100.0 µM,99% (active)
same,growth inhibition,[6]; at 1.2 µM,15%
same,growth inhibition,[6]; at 3.7 µM,36%
same,growth inhibition,[6]; at 11.0 µM,63%
same,growth inhibition,[6]; at 33.0 µM,96% (active)
same,growth inhibition,[6]; at 100.0 µM,99% (active)
same,growth inhibition,[7]; at 1.2 µM,31%
same,growth inhibition,[7]; at 3.7 µM,44%
same,growth inhibition,[7]; at 11.0 µM,53%
same,growth inhibition,[7]; at 33.0 µM,96% (active)
same,growth inhibition,[7]; at 100.0 µM,99% (active)
same,growth inhibition,[8]; at 1.2 µM,8%
same,growth inhibition,[8]; at 3.7 µM,6%
same,growth inhibition,[8]; [17],32%
same,growth inhibition,[8]; at 11.0 µM,25%
same,growth inhibition,[8]; at 33.0 µM,94% (active)
same,growth inhibition,[8]; [18],62%
same,growth inhibition,[8]; at 50.0 µM,79.1% (active)
same,growth inhibition,[8]; at 100.0 µM,99% (active)
same,growth inhibition,[9]; at 1.2 µM,-4%
same,growth inhibition,[9]; at 3.7 µM,8%
same,growth inhibition,[9]; [17],48%
same,growth inhibition,[9]; at 11.0 µM,8%
same,growth inhibition,[9]; at 33.0 µM,82% (active)
same,growth inhibition,[9]; [18],62%
same,growth inhibition,[9]; at 50.0 µM,56.9%
same,growth inhibition,[9]; at 100.0 µM,99% (active)
same,growth inhibition,[10]; [17],0%
same,growth inhibition,[10]; [18],100% (active)
same,growth inhibition,[11]; at 1.2 µM,-2%
same,growth inhibition,[11]; at 3.7 µM,6%
same,growth inhibition,[11]; at 11.0 µM,10%
same,growth inhibition,[11]; at 33.0 µM,68%
same,growth inhibition,[11]; at 100.0 µM,98% (active)
same,growth inhibition,[12]; [17],52%
same,growth inhibition,[12]; [18],100% (active)
same,growth inhibition,[13]; at 1.2 µM,7%
same,growth inhibition,[13]; at 3.7 µM,28%
same,growth inhibition,[13]; [17],7%
same,growth inhibition,[13]; at 11.0 µM,37%
same,growth inhibition,[13]; at 33.0 µM,96% (active)
same,growth inhibition,[13]; [18],100% (active)
same,growth inhibition,[13]; at 100.0 µM,99% (active)
same,growth inhibition,[1]; at 1.2 µM,-21%
same,growth inhibition,[1]; at 3.7 µM,-12%
same,growth inhibition,[1]; at 11.0 µM,4%
same,growth inhibition,[1]; at 33.0 µM,82% (active)
same,growth inhibition,[1]; at 100.0 µM,99% (active)
same,growth inhibition,[14]; at 1.2 µM,28%
same,growth inhibition,[14]; at 3.7 µM,28%
same,growth inhibition,[14]; at 11.0 µM,44%
same,growth inhibition,[14]; at 33.0 µM,93% (active)
same,growth inhibition,[14]; at 100.0 µM,99% (active)
same,growth inhibition,[2]; at 1.2 µM,6%
same,growth inhibition,[2]; at 3.7 µM,2%
same,growth inhibition,[2]; at 11.0 µM,18%
same,growth inhibition,[2]; at 33.0 µM,83% (active)
same,growth inhibition,[2]; at 100.0 µM,99% (active)
same,growth inhibition,[15]; [17],35%
same,growth inhibition,[15]; [18],50%
same,growth inhibition,[15]; at 50.0 µM,63.1%
same,growth inhibition,[3]; at 1.2 µM,10%
same,growth inhibition,[3]; at 3.7 µM,24%
same,growth inhibition,[3]; at 11.0 µM,41%
same,growth inhibition,[3]; at 33.0 µM,86% (active)
same,growth inhibition,[3]; at 100.0 µM,99% (active)
Cn1ncc2cc3c(Nc4ccc(Cl)cc4)cccc3nc21,growth inhibition,[4]; at 1.2 µM,2%
same,growth inhibition,[4]; at 3.7 µM,2%
same,growth inhibition,[4]; at 11.0 µM,6%
same,growth inhibition,[4]; at 33.0 µM,39%
same,growth inhibition,[4]; at 100.0 µM,96% (active)
same,growth inhibition,[5]; at 1.2 µM,0%
same,growth inhibition,[5]; at 3.7 µM,-2%
same,growth inhibition,[5]; at 11.0 µM,-2%
same,growth inhibition,[5]; at 33.0 µM,0%
same,growth inhibition,[5]; at 100.0 µM,12%
same,growth inhibition,[6]; at 1.2 µM,0%
same,growth inhibition,[6]; at 3.7 µM,1%
same,growth inhibition,[6]; at 11.0 µM,2%
same,growth inhibition,[6]; at 33.0 µM,7%
same,growth inhibition,[6]; at 100.0 µM,36%
same,growth inhibition,[7]; at 1.2 µM,-1%
same,growth inhibition,[7]; at 3.7 µM,0%
same,growth inhibition,[7]; at 11.0 µM,-4%
same,growth inhibition,[7]; at 33.0 µM,-3%
same,growth inhibition,[7]; at 100.0 µM,9%
same,growth inhibition,[8]; at 1.2 µM,2%
same,growth inhibition,[8]; at 3.7 µM,5%
same,growth inhibition,[8]; [17],25%
same,growth inhibition,[8]; at 11.0 µM,10%
same,growth inhibition,[8]; at 33.0 µM,42%
same,growth inhibition,[8]; [18],83% (active)
same,growth inhibition,[8]; at 50.0 µM,59.9%
same,growth inhibition,[8]; at 100.0 µM,95% (active)
same,growth inhibition,[9]; at 1.2 µM,-5%
same,growth inhibition,[9]; at 3.7 µM,-7%
same,growth inhibition,[9]; [17],0%
same,growth inhibition,[9]; at 11.0 µM,-3%
same,growth inhibition,[9]; at 33.0 µM,-4%
same,growth inhibition,[9]; [18],5%
same,growth inhibition,[9]; at 50.0 µM,8.6%
same,growth inhibition,[9]; at 100.0 µM,6%
same,growth inhibition,[16]; at 1.2 µM,-2%
same,growth inhibition,[16]; at 3.7 µM,-2%
same,growth inhibition,[16]; at 11.0 µM,-3%
same,growth inhibition,[16]; at 33.0 µM,-3%
same,growth inhibition,[16]; at 100.0 µM,29%
same,growth inhibition,[11]; at 1.2 µM,-5%
same,growth inhibition,[11]; at 3.7 µM,-4%
same,growth inhibition,[11]; at 11.0 µM,-5%
same,growth inhibition,[11]; at 33.0 µM,-3%
same,growth inhibition,[11]; at 100.0 µM,-6%
same,growth inhibition,[12]; [17],-11%
same,growth inhibition,[12]; [18],1%
same,growth inhibition,[12]; at 50.0 µM,-6%
same,growth inhibition,[13]; at 1.2 µM,-3%
same,growth inhibition,[13]; at 3.7 µM,-5%
same,growth inhibition,[13]; [17],-7%
same,growth inhibition,[13]; at 11.0 µM,-7%
same,growth inhibition,[13]; at 33.0 µM,-11%
same,growth inhibition,[13]; [18],1%
same,growth inhibition,[13]; at 50.0 µM,44.6%
same,growth inhibition,[13]; at 100.0 µM,-7%
same,growth inhibition,[1]; at 1.2 µM,-1%
same,growth inhibition,[1]; at 3.7 µM,-2%
same,growth inhibition,[1]; at 11.0 µM,-2%
same,growth inhibition,[1]; at 33.0 µM,-2%
same,growth inhibition,[1]; at 100.0 µM,20%
same,growth inhibition,[14]; at 1.2 µM,0%
same,growth inhibition,[14]; at 3.7 µM,-4%
same,growth inhibition,[14]; at 11.0 µM,-2%
same,growth inhibition,[14]; at 33.0 µM,-2%
same,growth inhibition,[14]; at 100.0 µM,26%
same,growth inhibition,[2]; at 1.2 µM,-2%
same,growth inhibition,[2]; at 3.7 µM,-2%
same,growth inhibition,[2]; at 11.0 µM,-3%
same,growth inhibition,[2]; at 33.0 µM,0%
same,growth inhibition,[2]; at 100.0 µM,42%
same,growth inhibition,[15]; [17],-2%
same,growth inhibition,[15]; [18],7%
same,growth inhibition,[15]; at 50.0 µM,2.05%
same,growth inhibition,[3]; at 1.2 µM,-2%
same,growth inhibition,[3]; at 3.7 µM,-4%
same,growth inhibition,[3]; at 11.0 µM,-3%
same,growth inhibition,[3]; at 33.0 µM,-2%
same,growth inhibition,[3]; at 100.0 µM,52%
